3 compounds from PubChem BioAssay (EPA / NIEHS) can be followed below.

Read-out in assay [1]: C-C motif chemokine 2 (Homo sapiens) (UniProt P13500)
Description: BSK_KF3CT_MCP1: BioMAP Diversity Plus: KF3CT Assay for Monocyte Chemoattractant Protein 1 (MCP1/CCL2) Biomarker Activity (AID 2283073). Particulars: primary human keratinocytes with fibroblasts; actives raise or lower the signal. Put shortly: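 Human keratinocyte plus foreskin fibroblast primary co-culture exposed to chemical for 24 h. MCP-1 levels measured by ELISA. Bidirectional curve fitting relative to DMSO negative control as baseline.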

Read-out in assay [2]: Matrix Metallopeptidase 9 (MMP9), MMP9 (gene 4318)
Description: BSK_KF3CT_MMP9: BioMAP Diversity Plus: KF3CT Assay for Matrix Metallopeptidase 9 (MMP9) Biomarker Activity (AID 2283074). The conditions noted are these: primary human keratinocytes with fibroblasts; actives raise or lower the signal. In outline: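 MMP-9 quantified by ELISA after 24 h chemical treatment of primary human skin keratinocyte/fibroblast co-cultures; gain or loss fitted against DMSO, with parallel SRB staining (0.1% SRB, 560 nm) for overt cytotoxicity.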

Read-out in assay [3]: urokinase plasminogen activator (uPA), PLAU (gene 5328)
The experiment in a line: BSK_KF3CT_uPA: BioMAP Diversity Plus: KF3CT Assay for urokinase plasminogen activator (uPA) Biomarker Activity (AID 2283075). Particulars: primary human keratinocytes with fibroblasts; actives raise or lower the signal. Put shortly: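 ELISA read-out of uPA 24 h after dosing human skin keratinocytes co-cultured with foreskin fibroblasts. Signal change fitted both ways relative to DMSO; sulforhodamine B on parallel cultures marks overt cytotoxicity.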

Read-out in assay [4]: CD40, CD40 (gene 958)
The experiment in a line: BSK_LPS_CD40: BioMAP Diversity Plus: LPS Assay for CD40 Biomarker Activity (AID 2283076). The conditions noted are these: primary human HUVEC with PBMC; actives raise or lower the signal. Put shortly: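 Primary human umbilical vein endothelial cells co-cultured with peripheral blood mononuclear cells, LPS-stimulated, were dosed with chemical and read 24 h later. CD40 levels were measured by ELISA and fitted bidirectionally against DMSO as negative control and baseline.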

Read-out in assay [5]: E-selectin (Homo sapiens) (UniProt P16581)
The experiment in a line: BSK_LPS_Eselectin: BioMAP Diversity Plus: LPS Assay for Eselectin Biomarker Activity (AID 2283077). The conditions noted are these: primary human HUVEC with PBMC; actives raise or lower the signal. In outline: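 Human umbilical vein endothelial cells co-cultured with peripheral blood mononuclear cells under LPS stimulation; E-selectin measured by ELISA 24 h after chemical dosing. Activity fitted bidirectionally against DMSO as negative control and baseline.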

Read-out in assay [6]: Interleukin-8 (IL8), CXCL8 (gene 3576)
The experiment in a line: BSK_LPS_IL8: BioMAP Diversity Plus: LPS Assay for Interleukin-8 (IL8) Biomarker Activity (AID 2283078). Particulars: primary human HUVEC with PBMC; actives raise or lower the signal. In outline:
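Human umbilical vein endothelial cells co-cultured with PBMC were stimulated with LPS; IL-8 levels were measured by ELISA 24 h after chemical dosing. Activity was fitted bidirectionally against DMSO as negative control and baseline.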

Assay [7] in a line: BSK_LPS_SRB: Viability Assessment in the BioMAP Diversity Plus: LPS Assay (AID 2283079).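 Further: total protein by sulforhodamine B absorbance as a cytotoxicity measure; measured one day after compound addition; fitted in both directions against DMSO so loss or gain of signal counts.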 Particulars: primary human HUVEC with PBMC. In outline:
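Human umbilical vein endothelial cells co-cultured with PBMC (LPS system) were dosed for 24 h. Total protein was stained with 0.1% sulforhodamine B after 10% TCA fixation, read at 560 nm, and fitted bidirectionally against DMSO baseline.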

Read-out in assay [8]: Interleukin-1 alpha (IL1a), IL1A (gene 3552)
The experiment in a line: BSK_LPS_IL1a: BioMAP Diversity Plus: LPS Assay for Interleukin-1 alpha (IL1a) Biomarker Activity (AID 2283080). Particulars: primary human HUVEC with PBMC; actives raise or lower the signal. Put shortly: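 Human umbilical vein endothelial cells co-cultured with peripheral blood mononuclear cells were LPS-stimulated and exposed to test chemicals for 24 h. IL-1 alpha was quantified by ELISA, with bidirectional curve fitting against DMSO as the negative control and baseline.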

Read-out in assay [9]: Monocyte Chemoattractant Protein-1 (MCP1), CCL2 (gene 6347)
Description: BSK_LPS_MCP1: BioMAP Diversity Plus: LPS Assay for Monocyte Chemoattractant Protein-1 (MCP1) Biomarker Activity (AID 2283081). Particulars: primary human HUVEC with PBMC; actives raise or lower the signal. Put shortly:
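HUVEC plus PBMC co-culture (human primary cells, LPS system) exposed to test chemical for 24 h; MCP-1 measured by ELISA. Bidirectional curve fitting against DMSO baseline; parallel SRB total-protein staining flags overt cytotoxicity.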

Assay [10] is described as follows: BSK_LPS_PGE2: BioMAP Diversity Plus: LPS Assay for Prostaglandin E2 (PGE2) Biomarker Activity (AID 2283082).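 On AC50: secreted prostaglandin E2 measured by ELISA in LPS-stimulated co-culture.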 The conditions noted are these: primary human HUVEC with PBMC; actives raise or lower the signal. Put shortly:
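ELISA read-out of PGE2 from human umbilical vein endothelial cells co-cultured with peripheral blood mononuclear cells under LPS, 24 h post-dose. Gain or loss of signal scored relative to DMSO baseline.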

Read-out in assay [11]: Macrophage colony-stimulating factor (MCSF), CSF1 (gene 1435)
The experiment in a line: BSK_LPS_MCSF: BioMAP Diversity Plus: LPS Assay for Macrophage colony-stimulating factor (MCSF) Biomarker Activity (AID 2283083). Particulars: primary human HUVEC with PBMC; actives raise or lower the signal. Put shortly:
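Human umbilical vein endothelial cells co-cultured with peripheral blood mononuclear cells were exposed to compound for 24 h. M-CSF levels were measured by ELISA, and bidirectional curve fitting used DMSO as the negative control and baseline.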

Read-out in assay [12]: Tissue Factor, F3 (gene 2152)
Description: BSK_LPS_TissueFactor: BioMAP Diversity Plus: LPS Assay for Tissue Factor Biomarker Activity (AID 2283084). Particulars: primary human HUVEC with PBMC; actives raise or lower the signal. In outline:
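Human umbilical vein endothelial cells co-cultured with peripheral blood mononuclear cells were dosed and stimulated with LPS. Cell-surface CD142 was quantified by ELISA at 24 h. Activity was fitted bidirectionally against DMSO baseline.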

Read-out in assay [13]: Vascular cell adhesion molecule 1 (VCAM1), VCAM1 (gene 7412)
The experiment in a line: BSK_LPS_VCAM1: BioMAP Diversity Plus: LPS Assay for Vascular cell adhesion molecule 1 (VCAM1) Biomarker Activity (AID 2283086). Particulars: primary human HUVEC with PBMC; actives raise or lower the signal. Put shortly:
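ELISA read-out of VCAM-1 at 24 h post-dosing in an LPS-driven HUVEC/PBMC primary human co-culture; gain or loss of signal fitted bidirectionally against DMSO baseline. Cytotoxicity tracked in parallel cultures by SRB total-protein staining.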

Read-out in a further assay: CD38, CD38 (gene 952)
Description: BSK_SAg_CD38: BioMAP Diversity Plus: SAg Assay for CD38 Biomarker Activity (AID 2283087). Particulars: primary human HUVEC with PBMC; actives raise or lower the signal. In outline:
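Measures CD38 on a human endothelial/PBMC co-culture driven by SEB and TSST-1, 24 h after compound exposure, using ELISA with fluorescence detection; DMSO defines baseline for bidirectional curve fitting.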

Read-out in assay [14]: CD40, CD40 (gene 958)
The experiment in a line: BSK_SAg_CD40: BioMAP Diversity Plus: SAg Assay for CD40 Biomarker Activity (AID 2283088). Particulars: primary human HUVEC with PBMC; actives raise or lower the signal. In outline:
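Human umbilical vein endothelial cells co-cultured with PBMC; CD40 levels measured by ELISA with fluorescence read-out 24 h after chemical dosing. Gain or loss of signal fitted bidirectionally against DMSO baseline.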

Read-out in a further assay: CD69, CD69 (gene 969)
Description: BSK_SAg_CD69: BioMAP Diversity Plus: SAg Assay for CD69 Biomarker Activity (AID 2283089). Particulars: primary human HUVEC with PBMC; actives raise or lower the signal. Put shortly: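 Primary human vascular co-culture (umbilical vein endothelium with peripheral blood mononuclear cells) exposed to test chemical for 24 h. CD69 levels quantified by fluorescence ELISA; DMSO served as negative control for bidirectional fitting.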

Read-out in assay [15]: Monocyte Chemoattractant Protein-1 (MCP1), CCL2 (gene 6347)
The experiment in a line: BSK_SAg_MCP1: BioMAP Diversity Plus: SAg Assay for Monocyte Chemoattractant Protein-1 (MCP1) Biomarker Activity (AID 2283090). Particulars: primary human HUVEC with PBMC; actives raise or lower the signal. In outline:
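Values derive from bidirectional fitting of ELISA-measured MCP1 against DMSO controls. Readings were taken 24 h after dosing human vascular endothelial cells co-cultured with peripheral blood mononuclear cells under superantigen stimulation.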

Read-out in assay [16]: E-selectin (Homo sapiens) (UniProt P16581)
The experiment in a line: BSK_SAg_Eselectin: BioMAP Diversity Plus: SAg Assay for Eselectin Biomarker Activity (AID 2283091). Particulars: primary human HUVEC with PBMC; actives raise or lower the signal. Put shortly:
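HUVEC co-cultured with PBMC, compound dosed then read at 24 h; E-selectin measured by ELISA. Activity fitted bidirectionally against DMSO as negative control and baseline.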

Read-out in assay [17]: Monokine induced gamma interferon (MIG), CXCL9 (gene 4283)
Description: BSK_SAg_MIG: BioMAP Diversity Plus: SAg Assay for Monokine induced gamma interferon (MIG) Biomarker Activity (AID 2283092). The conditions noted are these: primary human HUVEC with PBMC; actives raise or lower the signal. In outline:
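Endothelial cells and PBMC were co-cultured, exposed to test chemicals, and sampled 24 h later. MIG was measured by ELISA, and responses were fitted in both directions relative to DMSO.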

Read-out in assay [18]: Tumor necrosis factor (Homo sapiens) (UniProt P01375)
Description: BSK_LPS_TNFa: BioMAP Diversity Plus: LPS Assay for Tumour Necrosis Factor alpha (TNFa) Biomarker Activity (AID 2283085). The conditions noted are these: primary human HUVEC with PBMC; actives raise or lower the signal. In outline:
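HUVEC/PBMC co-culture, LPS-stimulated; 24 h post-dose; TNFa by ELISA; gain or loss of signal fitted bidirectionally vs DMSO baseline.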

Active and inactive are the calls of the source. How the source made its calls: active means hit-call score of the fitted dose curve at least 0.9, where 1 is the maximum; inactive means score below 0.9.

Sequence of Tumor necrosis factor (Homo sapiens) (P01375 whole entry, looked up): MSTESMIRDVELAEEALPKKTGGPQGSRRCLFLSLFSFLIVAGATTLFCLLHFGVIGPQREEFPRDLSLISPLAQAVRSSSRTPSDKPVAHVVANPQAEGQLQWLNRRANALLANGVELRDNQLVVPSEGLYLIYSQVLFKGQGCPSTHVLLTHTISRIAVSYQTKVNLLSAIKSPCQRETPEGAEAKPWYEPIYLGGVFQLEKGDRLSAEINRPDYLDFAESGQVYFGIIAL
Sequence of E-selectin (Homo sapiens) (P16581 whole entry, looked up): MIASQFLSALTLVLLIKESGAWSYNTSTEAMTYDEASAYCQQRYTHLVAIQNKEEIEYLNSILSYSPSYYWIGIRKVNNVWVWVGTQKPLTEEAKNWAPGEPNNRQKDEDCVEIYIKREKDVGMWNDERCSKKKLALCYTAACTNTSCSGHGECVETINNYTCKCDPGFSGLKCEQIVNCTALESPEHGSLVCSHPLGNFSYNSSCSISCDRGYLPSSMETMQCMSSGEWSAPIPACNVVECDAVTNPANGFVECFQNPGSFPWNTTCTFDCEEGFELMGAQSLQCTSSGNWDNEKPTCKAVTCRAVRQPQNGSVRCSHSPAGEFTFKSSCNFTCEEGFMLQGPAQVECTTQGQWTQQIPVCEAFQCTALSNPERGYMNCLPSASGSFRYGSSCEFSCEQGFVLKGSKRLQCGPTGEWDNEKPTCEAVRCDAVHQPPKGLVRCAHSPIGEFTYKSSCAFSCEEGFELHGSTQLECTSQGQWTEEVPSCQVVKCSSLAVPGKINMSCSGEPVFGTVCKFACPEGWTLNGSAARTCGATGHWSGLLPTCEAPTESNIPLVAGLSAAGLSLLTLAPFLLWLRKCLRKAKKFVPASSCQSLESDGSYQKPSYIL

With `Nc1cccc2c(N)cccc12`, the outcome in assay [1] is “inactive”; in assay [2], “inactive”; in assay [3], “inactive”; in the assay with CD40, CD40 (gene 958) [4], “inactive”; in assay [5] it was “inactive”; in [6] it was “inactive”. Further, the outcome in assay [7], in assay [8], in assay [9], in [11], in assay [12] and in assay [13] was inactive. Besides, the outcome in the assay with CD38, CD38 (gene 952) was “inactive”; with CD40, CD40 (gene 958) [14], “inactive”; with CD69, CD69 (gene 969), “inactive”; in assay [15], “inactive”; in assay [16], “inactive”; in assay [17], “inactive”. The AC50 (in general, the concentration at which the activity in the assay is half-maximal) in assay [10] is 12.9 µM (active).

In the case of `NCC(F)(F)C(F)(F)C(F)(F)C(F)(F)C(F)(F)C(F)(F)C(F)(F)F`, the outcome in assay [1] is “inactive”; in [2] it was “inactive”; in assay [3], “inactive”; with CD40, CD40 (gene 958) [4], “inactive”; in assay [5] it was “inactive”; in assay [6] it was “inactive”. Moreover, the result in assay [7], in [8], in assay [9], in assay [10], in assay [11] and in assay [12] was inactive. The outcome was “inactive” in assay [18]; “inactive” in assay [13]; “inactive” in the assay with CD38, CD38 (gene 952); “inactive” in the assay with CD40, CD40 (gene 958) [14]; “inactive” with CD69, CD69 (gene 969); “inactive” in assay [15]. Also, the result in [16] and in assay [17] was inactive.

`CCOC(=O)CC(O)(CC(=O)OCC)C(=O)OCC`: the outcome in assay [1] was “inactive”; in assay [2] it was “inactive”; in assay [3], “inactive”; in the assay with CD40, CD40 (gene 958) [4] it was “inactive”; in [5], “inactive”; in assay [6], “inactive”. Further, the result in assay [7], in [8], in assay [9], in [10], in assay [11] and in assay [12] was inactive. Also, the outcome is “inactive” in assay [13]; “inactive” with CD38, CD38 (gene 952); “inactive” in the assay with CD40, CD40 (gene 958) [14]; “inactive” with CD69, CD69 (gene 969); “inactive” in [15]; “inactive” in assay [16]. The outcome in [17] was inactive.
